# Screening results deposited in PubChem by National Center for Advancing Translational Sciences (NCATS).
# A selection: hits, their analogues and other compounds. The true share with any hit is near 0.43%.
# EPAC2 antagonist: blocks human EPAC2 exchange factor. 360,000 compounds, 0.18% hits. EPAC2 GEF exchange of Rap1B-BODIPY-GDP, fluorescence. AID 720708. Potency, µM (titrated, usually from 114 µM), for inactives: top-dose activity, negative = inhibition, actives largely listed as inhibitors. Q8WZA2; note: % is set by controls: 0 for no effect and ±100 for the full control effect; nearly all actives have a fitted effect of over 45% in size
# Rango release inh: prevents RanGTP from dissociating the Rango-importin beta complex; AID 540253; Potency, µM (doses to about 46.1 µM), for inactives: at the highest dose activity change, negative = inhibition; Biochemical FRET Rango-importin beta, RanGTP-induced dissociation; 340,000 compounds, 0.071% hits; calls by dose curve; note: % of control where 0% means no effect; nearly all actives have a fitted effect of over 45% in size
#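 Two FRET readings bracket the reaction: one 5 min after compound meets Rango–importin beta, another 45 min after RanGTP-RCC1 (0.6 uM Ran, 0.2 uM RCC1, 2 mM GTP) is added. Only the second defines inhibition.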
# Rango complex inh: prevents formation of the Rango-importin beta complex | Q14974 | Rango CFP/YFP FRET sensor + importin beta, 45 min | Potency, µM (doses to about 92.2 µM), for the others: at the top dose inhibition of complex formation | 340,000 compounds, 0.031% hits; calls by dose curve;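 note: 0% = DMSO wells and 100% = buffer wells lacking importin beta; nearly all actives have a fitted effect of over 15% in size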
#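 FRET biosensor Rango (snurportin 1 IBB between N-terminal EYFP and C-terminal Cerulean), 50 nM in PBS/1 mM DTT/0.02% Tween-20/0.1% BSA, preincubated 5 min RT with compound; 0.125 microM importin beta added, 45 min RT, CFP/YFP FRET ratio read.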
# EPAC1 agonist: agonists of human EPAC1; EPAC1 agonist qHTS, biochemical assay; response scale: 100% = response to 6.5 mM cAMP; 360,000 compounds, 0.073% hits; AID 720707; O95398; Potency, µM (top dose mostly 154 µM), without a hit: at the highest dose activation, usual class: activators; note: nearly all actives have a fitted effect of over 60% in size
# Target sequence (O95398 whole entry, looked up): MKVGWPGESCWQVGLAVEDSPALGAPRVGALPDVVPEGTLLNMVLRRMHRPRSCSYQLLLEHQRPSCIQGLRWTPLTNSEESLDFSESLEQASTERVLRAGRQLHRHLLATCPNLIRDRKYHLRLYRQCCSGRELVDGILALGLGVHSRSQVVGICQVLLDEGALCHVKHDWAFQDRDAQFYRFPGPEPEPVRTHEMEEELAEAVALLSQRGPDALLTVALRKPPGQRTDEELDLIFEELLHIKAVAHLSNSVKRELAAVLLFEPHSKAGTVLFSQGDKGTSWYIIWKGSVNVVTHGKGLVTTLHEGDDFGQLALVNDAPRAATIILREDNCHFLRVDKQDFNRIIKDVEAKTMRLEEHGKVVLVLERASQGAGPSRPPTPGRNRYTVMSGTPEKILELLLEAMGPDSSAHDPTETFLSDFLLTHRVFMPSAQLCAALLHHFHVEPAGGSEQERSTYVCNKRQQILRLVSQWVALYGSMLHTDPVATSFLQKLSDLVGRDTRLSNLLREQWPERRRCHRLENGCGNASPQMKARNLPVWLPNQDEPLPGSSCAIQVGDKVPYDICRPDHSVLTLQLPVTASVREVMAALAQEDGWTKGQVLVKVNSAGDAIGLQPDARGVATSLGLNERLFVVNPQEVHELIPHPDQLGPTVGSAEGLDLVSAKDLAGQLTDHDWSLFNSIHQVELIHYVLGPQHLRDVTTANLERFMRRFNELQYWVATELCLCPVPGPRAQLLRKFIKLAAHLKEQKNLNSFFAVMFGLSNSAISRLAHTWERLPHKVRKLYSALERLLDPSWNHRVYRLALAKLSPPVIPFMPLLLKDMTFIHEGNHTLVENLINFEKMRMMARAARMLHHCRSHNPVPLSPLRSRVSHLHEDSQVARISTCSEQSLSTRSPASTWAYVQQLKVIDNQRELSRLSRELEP
#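 Read-out is the fluorescence drop as BODIPY-GDP leaves Rap1B (480 nm excitation, 540 nm emission), recorded every 5 minutes over 30 minutes. Reactions held 100 nM EPAC1, 250 nM Rap1B–BODIPY-GDP and 50 uM GDP, with 6.5 mM cAMP setting full activation.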
# EPAC1 antagonist: antagonists of human EPAC1 | O95398 | 360,000 compounds, 0.14% hits | Potency, µM (top dose mostly 115 µM), without a hit: at the top dose activity change, negative = inhibition, usual class: inhibitors | EPAC1 GEF assay, Rap1b-BODIPY-GDP exchange fluorescence;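 note: plate controls were vehicle for no effect and positive control for full effect; nearly all actives have a fitted effect of over 50% in size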
# EPAC2 agonist: EPAC2 (human) agonism. Q8WZA2. EPAC2 activation, biochemical qHTS; response scale: 100% = 6.5 mM cAMP response. Potency, µM (highest dose often 154 µM), for the others: top-dose activation, actives largely listed as activators. 360,000 compounds, 0.079% hits; note: nearly all actives have a fitted effect of over 50% in size
#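 Nucleotide exchange monitored as fluorescence drop when BODIPY-GDP leaves Rap1B. Reaction: 100 nM EPAC2, 250 nM RAP1B-BODIPY-GDP, 50 uM GDP, room temperature, kinetic read over 30 min. Activity expressed relative to 6.5 mM cAMP.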
# An asterisk follows results filed as active; u = inconclusive; x = no result shown; [ ] = another dose, or the depositor's remark. Unless noted, calls come from the whole dose curve; as a rule, active = well fitted curve in the direction sought with a large enough effect; inconclusive = small, poorly fitted or top-dose-only effect, or another doubt; inactive = no such curve, though single readings can be large; an effect the other way counts as inactive or inconclusive. Potency is the fitted concentration of half-maximal effect.
SMILES,EPAC2 antagonist,Rango release inh,Rango complex inh,EPAC1 agonist,EPAC1 antagonist,EPAC2 agonist
CCC1(C)Cc2nc3sc(C(=O)O)c(N)c3cc2CO1 (stereo not given),-1.1%,18.4µM*,u,-6.1%,12.1%,-19.3%
COc1ccc(CCc2ccc3cc(OC)ccc3n2)cc1,-3.9%,6.5%,2.5%,1.5%,-28.5%,0.1%
CCSC1=NSC2=NC(=O)/C(=C\c3coc4ccccc4c3=O)C(=N)N12,73.5%,u,u,44.7µM*,86.3%,100µM*
COc1ccc2cc(CCC(C)=O)ccc2c1,28.2µM*,-5.8%,-3.0%,-10.1%,-9.7%,5.5%
COc1cc(S(=O)(=O)Nc2ccccc2C)ccc1Cl,28.2µM*,-7.4%,-0.4%,-1.1%,10.3%,5.7%
C=Cc1ccc(Cn2nc(-c3ccccc3)ccc2=O)cc1,22.4µM*,1.0%,0.4%,8.2%,-6.8%,2.5%
CC(C)c1cc(Cn2c3ccccc3c(=O)n2C(C)Cn2cc(-c3ccc(C(C)(C)C)cc3)nn2)on1 (stereo not given),-22.5%,x,x,-8.3%,-10.0%,-0.8%
CCOC(=O)c1sc2nc3c(cc2c1N)COC(C)(CC)C3 (stereo not given),6.0%,u,u,-4.0%,-2.8%,-16.1%
COc1cccc(CNc2nc(NC(C)C)nc3ccsc23)c1,-20.3%,x,x,-8.0%,-17.8%,6.7%
O=C(Nc1ccccc1Cc1ccccc1)c1ccccc1NS(=O)(=O)c1ccc(Cl)s1,31.6µM*,16.8%,0.9%,11.3%,-31.3%,12.5%
COc1cc(S(=O)(=O)Nc2c(C)cc(C)cc2C)ccc1Cl,3.0%,0.2%,-1.9%,-2.8%,-1.0%,-12.0%
CCOc1cc(/C=C2\SC(=NC)N(C)C2=O)cc(Cl)c1OC(C)=O,-18.8%,4.61µM*[inhibitor],u,1.1%,-7.1%,6.7%
Nc1ccc(-c2c3ccc(=O)cc-3oc3cc(O)ccc23)c(C(=O)O)c1,199.3%,u,u,100µM*,160.4%,126µM*
Cc1ccc(C2=N/C(=C\c3c(C)nn(-c4ccccc4)c3N3CCCC3)C(=O)O2)cc1,35.8%,-10.4%,0.1%,-2.6%,10.6%,100µM*
COc1ccc(-c2csc3nc(C)nc(N4CCCCC4)c23)cc1OC,28.2µM*,16.1%,-2.0%,-1.0%,-4.5%,8.5%
Cc1cccc(C)c1NC(=O)C1(C)CSCC(=O)N1C1CCN(Cc2ccccc2)CC1 (stereo not given),-17.3%,x,x,-0.9%,11.2%,2.7%
COc1ccc(O)c(/C=C2/SC(=S)N(Cc3ccccc3)C2=O)c1,8.0%,u,u,4.1%,-7.5%,12.1%
C/C(=N\NC(=O)c1cc2ccccc2cc1O)c1ccccn1,14.1%,-26.1%,u,-22.0%,u,9.6%
O=C(NCCS(=O)(=O)N1CCN(c2cccc(Cl)c2)CC1)c1ccc2c(c1)OCO2,-8.9%,18.2%,2.2%,35.5µM*,-3.6%,-3.7%
Cc1nn(-c2ccccc2)c(N2CCCC2)c1/C=C1\N=C(c2ccc(F)cc2)OC1=O,28.2%,6.7%,-0.8%,2.0%,-0.6%,u
Cn1cc(C2=C(c3ccc(Cl)cc3Cl)C(=O)NC2=O)c2ccccc21,15.2%,u,u,-47.2%,u,100µM*
CC(C)CC1=NN2C(=N)/C(=C\c3coc4ccccc4c3=O)C(=O)N=C2S1,159.3%,u,u,63.1µM*,97.1%,63.1µM*
CN1CCN(c2ccc(CNC(=O)C3(C)Cc4c(-c5ccccc5)ccnc4O3)cc2)CC1 (stereo not given),4.3%,x,x,-10.3%,-7.5%,2.9%
CN1CCN(CCCN2c3ccccc3Sc3ccc(Cl)cc32)CC1,12.6µM*,11.0%,14.6%,-9.4%,-27.6%,0.8%
COc1ccccc1-c1cnc(C(O)c2ccc(C(C)(C)C)cc2)[nH]1 (stereo not given),u,x,x,-12.1%,-20.7%,2.5%
SMILES,EPAC2 antagonist,Rango release inh,Rango complex inh,EPAC1 agonist,EPAC1 antagonist,EPAC2 agonist
CC(C)NC(=O)C1(C)CSCC(=O)N1Cc1cccc(C(F)(F)F)c1 (stereo not given),0.7%,x,x,-0.5%,-2.0%,5.4%
COc1ccc(OC)c(/C=C2\SC(=S)N(NS(=O)(=O)c3ccc(C)cc3)C2=O)c1,u,-11.5%,10.5%,8.9%,56.2µM*,8.6%
Clc1ccccc1C(c1ccccc1)(c1ccccc1)n1ccnc1,14.1µM*,3.2%,-2.2%,5.2%,-4.4%,20.4%
O=c1ccc2[n+]([O-])c3ccc(O)cc3oc-2c1,1.1%,1.7%,0.7%,8.7%,-6.7%,2.4%
COc1ccccc1/C=C1\SC(=S)N(NS(=O)(=O)c2ccc(C)cc2)C1=O,u,2.3%,0.6%,-4.2%,79.4µM*,8.4%
COC(=O)C1(C(=O)OC)C[C@H](/C=C/c2ccccc2)N(Cc2ccccc2OC)[C@@H]1c1ccccc1,-8.0%,x,x,3.1%,-17.1%,-7.4%
COc1cc2c3nnc(-c4ccccc4)c-3cn(Cc3ccc(F)cc3)c2cc1OC,70.8µM*,u,u,8.7%,2.0%,29.9%
Cc1cccc(C)c1N1C(=O)c2ccccc2NC(=O)C1C(=O)Nc1ccc(N2CCOCC2)cc1 (stereo not given),3.9%,x,x,-10.3%,-18.1%,6.3%
C=CCN(CC=C)Cc1cc(=O)oc2ccccc12,-28.6%,x,x,-10.5%,9.3%,-0.1%
COc1ccc(OC)c(/C=C2\SC(=S)N(Cc3cccnc3)C2=O)c1,9.9%,1.4%,u,9.3%,3.6%,112µM*
COC(=O)c1cn(C(=O)c2cc(OC)c(OC)c(OC)c2)c2ccccc12,17.8µM*,39.5%,1.3%,-1.1%,0.9%,5.3%
Nc1c(S(=O)(=O)O)cc(NC(=O)c2ccccc2)c2c1C(=O)c1ccccc1C2=O,39.8µM*,3.9%,-0.3%,-3.8%,u,0.4%
CCOC(=O)N1CCN(c2nc(C(F)(F)F)nc3c(C)cc(C)cc23)CC1,-19.9%,-10.0%,-3.8%,-0.7%,-12.2%,9.0%
COc1ccc(/C=C2\SC(=S)N(NS(=O)(=O)c3ccc(C)cc3)C2=O)c(OC)c1,-12.8%,-2.5%,-4.3%,-0.9%,u,-17.9%
Cc1cc(C)c2nc(C(F)(F)F)nc(N3CC(C)OC(C)C3)c2c1 (stereo not given),10µM*,8.6%,0.7%,1.6%,-9.3%,-2.3%
COc1cc2c3nnc(-c4ccc(F)cc4)c-3cn(Cc3ccc(C)cc3)c2cc1OC,75.6%,u,u,-51.5%,35.6%,-51.6%
C/C(=N\NC(=O)c1cc2ccccc2cc1O)c1cc2ccccc2o1,6.0%,-4.5%,u,4.9%,50.1µM*,-7.2%
